Source: PubChem BioAssay (NCATS)
Records with an inconclusive call do not appear. Values without a mark were called inactive. Calls of active or inactive are those of the source. The call rests on the fitted dose curve; in most records, active means well fitted curve in the direction sought with a large enough effect; inconclusive means small, poorly fitted or top-dose-only effect, or another doubt; inactive means no such curve, though single readings can be large; an effect the other way counts as inactive or inconclusive. Peptide text beside a SMILES is read from it. * marks the point of attachment. Cbz = O=C(OCc1ccccc1)*
Further: nearly all actives have a fitted effect of over 35% in size.
Potency means the concentration at half of the fitted maximal effect.

Assay: Quantitative highthroughput screen to assess conditional lethalithy of P12 Ichikawa cells grown in RPMI1640 with dialyzed fetal bovine serum (RPMI+ds) (AID 1963880);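 on viability: 100% = DMSO wells and 0% = empty wells on each plate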
Settings: ATP luminescence, 48 h; Potency: P12-Ichikawa viability; series mostly up to 45.8 µM; viability: at the top concentration
Summary of the method: (§1)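 Each medium arm—HPLM with 10% dialyzed FBS, or RPMI1640 with 5 mM glucose and 10% untreated or dialyzed FBS—was screened against an 11-point, 3-fold compound titration for 48 h at 37 °C, with CellTiter-Glo luminescence as endpoint.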
With CN1CCN(c2ccc(C(=O)Nc3n[nH]c4ccc(Cc5cc(F)cc(F)c5)cc34)c(NC3CCOCC3)c2)CC1 the Potency was 18.6 µM (active). For CCN(c1ccccc1)c1cc(NC)[n+](C)c(C)n1, the “viability” value was 104%. For CC1CCN(c2cc(N3CCN(C)CC3)ccc2NC(=O)c2cc(C#N)c[nH]2)CC1, the “viability” value was 95.9%. In the case of C[C@H]1[C@@H](OC(=O)CCC(=O)O)O[C@@H]2O[C@@]3(C)CC[C@@H]4[C@H](C)CC[C@@H]1[C@@]24OO3, the Potency is reported as 6.62 µM (active). With O=S(=O)(O)CCS the Potency was 8.33 µM (active). In the case of COCCNCCCn1c(C(=O)CF)c(-c2ccc(C)cc2)c2c(N)ncnc21, the “viability” value is reported as 84.5%. In the case of NCCCC(N)(C(=O)O)C(F)F (centres undefined), the “viability” value is reported as 100%. In the case of Nc1[nH]nc2nnc(-c3c(-c4ccccc4)nn4ccccc34)cc12, the Potency is reported as 13.2 µM (active). In the case of COC(=O)C1C2CC3c4[nH]c5cc(OC)ccc5c4CCN3CC2CC(OC(=O)c2cc(OC)c(OC)c(OC)c2)C1OC (centres undefined), the “viability” value is reported as 101%. With OC(CCN1CCCCC1)(c1ccccc1)C1CC2C=CC1C2 (centres undefined) the “viability” value was 102%. For CCOc1ccccc1OCCNC(C)Cc1ccc(OC)c(S(N)(=O)=O)c1 (centres undefined), the “viability” value was 97.6%.

Assay: Quantitative highthroughput screen to assess conditional lethalithy of P12 Ichikawa cells grown in RPMI1640 with untreated serum (RPMI+s) (AID 1963881);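 on viability: 100% = DMSO wells and 0% = empty wells without cells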
Settings: ATP luminescence, 48 h; Potency: viability; series mostly up to 45.8 µM; viability: at the top concentration
Summary of the method: as §1
With C[N+](C)(C)CC(=O)O the “viability” value was 101%. For COCCCN1CCC(NC(=O)c2cc(Cl)c(N)c3c2OCC3)CC1, the Potency was 18.7 µM (active). With CNC(=O)c1ccc(Nc2ncc(C(F)(F)F)c(NCc3nccnc3N(C)S(C)(=O)=O)n2)cc1 the “viability” value was 103%. With Cc1cc2c(s1)Nc1ccccc1N=C2N1CCN(C)CC1 the “viability” value was 80.6%. With CC1Cc2ccccc2N1NC(=O)c1ccc(Cl)c(S(N)(=O)=O)c1 (centres undefined) the “viability” value was 93.5%. In the case of Nc1[nH]c(=O)ncc1F, the “viability” value is reported as 96.7%. With CC1(C)O[C@H]2CC(=O)OC[C@]23[C@H]2CC[C@@]4(C)[C@H](c5ccoc5)OC(=O)[C@H]5O[C@]54[C@]2(C)C(=O)C[C@@H]13 the “viability” value was 108%. For O=C(/C=C\n1cnc(-c2cc(C(F)(F)F)cc(C(F)(F)F)c2)n1)NNc1cnccn1, the Potency was 0.524 µM (active). For CCCc1cc(C(N)=S)ccn1, the “viability” value was 102%. With C=C1C(=O)[C@@]23C(CC[C@@H]1[C@H]2O)[C@@]12CO[C@]3(O)[C@@H](O)[C@@H]1C(C)(C)CC[C@@H]2O (some centres undefined) the Potency was 7.43 µM (active). In the case of CCc1ccc(OCc2ccccc2C(=O)Nc2ccc3nc(C)cc(N)c3c2)cc1, the Potency is reported as 13.2 µM (active). With CC1(C)CCC(c2ccc(Cl)cc2)=C(CN2CCN(c3ccc(C(=O)NS(=O)(=O)c4ccc(N[C@H](CCN5CCOCC5)CSc5ccccc5)c(S(=O)(=O)C(F)(F)F)c4)cc3)CC2)C1 the Potency was 0.166 µM (active). With CC(C)C[C@@H](C=O)NC(=O)[C@H](CC(C)C)NC(=O)[C@H](CC(C)C)NC(=O)OCc1ccccc1 (Cbz-Leu-Leu-Leu-aldehyde) the Potency was 1.18 µM (active). In the case of O=C(O)CCNC(=O)c1ccc(N=Nc2ccc(O)c(C(=O)O)c2)cc1, the “viability” value is reported as 101%. In the case of CN1CCN(c2ccc(C(=O)Nc3n[nH]c4ccc(Cc5cc(F)cc(F)c5)cc34)c(NC3CCOCC3)c2)CC1, the Potency is reported as 23.4 µM (active). With CCN(c1ccccc1)c1cc(NC)[n+](C)c(C)n1 the “viability” value was 98.8%. In the case of CC1CCN(c2cc(N3CCN(C)CC3)ccc2NC(=O)c2cc(C#N)c[nH]2)CC1, the “viability” value is reported as 103%. For C[C@H]1[C@@H](OC(=O)CCC(=O)O)O[C@@H]2O[C@@]3(C)CC[C@@H]4[C@H](C)CC[C@@H]1[C@@]24OO3, the Potency was 5.26 µM (active). With O=S(=O)(O)CCS the Potency was 3.72 µM (active). In the case of COCCNCCCn1c(C(=O)CF)c(-c2ccc(C)cc2)c2c(N)ncnc21, the “viability” value is reported as 99.6%. In the case of NCCCC(N)(C(=O)O)C(F)F (centres undefined), the “viability” value is reported as 105%. In the case of Nc1[nH]nc2nnc(-c3c(-c4ccccc4)nn4ccccc34)cc12, the Potency is reported as 7.43 µM (active). In the case of COC(=O)C1C2CC3c4[nH]c5cc(OC)ccc5c4CCN3CC2CC(OC(=O)c2cc(OC)c(OC)c(OC)c2)C1OC (centres undefined), the “viability” value is reported as 86.8%. In the case of OC(CCN1CCCCC1)(c1ccccc1)C1CC2C=CC1C2 (centres undefined), the “viability” value is reported as 92.9%. With CCOc1ccccc1OCCNC(C)Cc1ccc(OC)c(S(N)(=O)=O)c1 (centres undefined) the “viability” value was 101%.

Assay: Quantitative highthroughput screen to assess conditional lethalithy of SEM cells grown in Human Plasma-Like Medium with dialyzed fetal bovine serum (HPLM+ds) (AID 1963882)
Settings: SEM B-ALL cells in HPLM+ds, CellTiter-Glo viability, 48 h; series mostly up to 45.8 µM; viability: at the top concentration
Summary of the method: as §1
With O=C1CCCC2=C1C(c1[nH]ncc1Cl)N=C(Nc1nc3ccccc3o1)N2 (centres undefined) the “viability” value was 75.9%. With CCN1CCN(c2ccc(Nc3cc(N(C)C(=O)Nc4c(Cl)c(OC)cc(OC)c4Cl)ncn3)cc2)CC1 the Potency was 4.18 µM (active). In the case of COCCCN1CCC(NC(=O)c2cc(Cl)c(N)c3c2OCC3)CC1, the “viability” value is reported as 90.3%. In the case of CNC(=O)c1ccc(Nc2ncc(C(F)(F)F)c(NCc3nccnc3N(C)S(C)(=O)=O)n2)cc1, the Potency is reported as 1.48 µM (active). For O=C1NC(=O)C(c2cnc3ccccn23)=C1c1cn2c3c(cccc13)CN(C(=O)N1CCOCC1)CC2, the Potency was 0.0066 µM (active). With Cc1cc2c(s1)Nc1ccccc1N=C2N1CCN(C)CC1 the “viability” value was 96.6%. In the case of CC1Cc2ccccc2N1NC(=O)c1ccc(Cl)c(S(N)(=O)=O)c1 (centres undefined), the “viability” value is reported as 91.5%. With Nc1[nH]c(=O)ncc1F the “viability” value was 88.1%. In the case of CC1(C)O[C@H]2CC(=O)OC[C@]23[C@H]2CC[C@@]4(C)[C@H](c5ccoc5)OC(=O)[C@H]5O[C@]54[C@]2(C)C(=O)C[C@@H]13, the “viability” value is reported as 98.2%. With O=C(/C=C\n1cnc(-c2cc(C(F)(F)F)cc(C(F)(F)F)c2)n1)NNc1cnccn1 the Potency was 0.741 µM (active). For CCCc1cc(C(N)=S)ccn1, the “viability” value was 109%. With C=C1C(=O)[C@@]23C(CC[C@@H]1[C@H]2O)[C@@]12CO[C@]3(O)[C@@H](O)[C@@H]1C(C)(C)CC[C@@H]2O (some centres undefined) the Potency was 8.33 µM (active). With CCc1ccc(OCc2ccccc2C(=O)Nc2ccc3nc(C)cc(N)c3c2)cc1 the Potency was 3.72 µM (active). With CO[C@@H]1C(N(C)C(=O)c2ccccc2)C[C@H]2O[C@]1(C)n1c3ccccc3c3c4c(c5c6ccccc6n2c5c31)C(=O)NC4=O (some centres undefined) the Potency was 4.69 µM (active). For N#Cc1ccnc(Nc2cc(C3CCN(C4COC4)CC3)cc(N3CCC(F)(F)C3)n2)c1, the Potency was 13.2 µM (active). With CC1(C)CCC(c2ccc(Cl)cc2)=C(CN2CCN(c3ccc(C(=O)NS(=O)(=O)c4ccc(N[C@H](CCN5CCOCC5)CSc5ccccc5)c(S(=O)(=O)C(F)(F)F)c4)cc3)CC2)C1 the Potency was 0.0833 µM (active). For CC(C)C[C@@H](C=O)NC(=O)[C@H](CC(C)C)NC(=O)[C@H](CC(C)C)NC(=O)OCc1ccccc1 (Cbz-Leu-Leu-Leu-aldehyde), the Potency was 0.662 µM (active). In the case of O=C(O)CCNC(=O)c1ccc(N=Nc2ccc(O)c(C(=O)O)c2)cc1, the “viability” value is reported as 97.4%. In the case of CN1CCN(c2ccc(C(=O)Nc3n[nH]c4ccc(Cc5cc(F)cc(F)c5)cc34)c(NC3CCOCC3)c2)CC1, the Potency is reported as 4.17 µM (active). For COc1c(C)cnc(Cn2cnc3c(Cl)nc(N)nc32)c1C, the Potency was 0.372 µM (active). For CCN(c1ccccc1)c1cc(NC)[n+](C)c(C)n1, the “viability” value was 100%. For CC1CCN(c2cc(N3CCN(C)CC3)ccc2NC(=O)c2cc(C#N)c[nH]2)CC1, the “viability” value was 97.8%. For C[C@H]1[C@@H](OC(=O)CCC(=O)O)O[C@@H]2O[C@@]3(C)CC[C@@H]4[C@H](C)CC[C@@H]1[C@@]24OO3, the Potency was 4.69 µM (active). For O=S(=O)(O)CCS, the “viability” value was 97.7%. For COCCNCCCn1c(C(=O)CF)c(-c2ccc(C)cc2)c2c(N)ncnc21, the Potency was 11.8 µM (active). In the case of NCCCC(N)(C(=O)O)C(F)F (centres undefined), the “viability” value is reported as 98.8%. For Nc1[nH]nc2nnc(-c3c(-c4ccccc4)nn4ccccc34)cc12, the Potency was 23.5 µM (active). For COC(=O)C1C2CC3c4[nH]c5cc(OC)ccc5c4CCN3CC2CC(OC(=O)c2cc(OC)c(OC)c(OC)c2)C1OC (centres undefined), the “viability” value was 102%. With Nc1nc2c(ncn2COC(CO)CO)c(=O)[nH]1 the Potency was 23.5 µM (active). With CCOc1ccccc1OCCNC(C)Cc1ccc(OC)c(S(N)(=O)=O)c1 (centres undefined) the “viability” value was 82.8%. With Nc1nc(Nc2ccc(S(N)(=O)=O)cc2)nn1C(=O)c1c(F)cccc1F the Potency was 8.33 µM (active). In the case of CNC(=O)c1nn(C)c2c1C(C)(C)Cc1cnc(Nc3ccc(N4CCN(C)CC4)cc3)nc1-2, the Potency is reported as 0.264 µM (active). With Cc1ccc(C(=O)Nc2cccc(C(F)(F)F)c2)cc1-c1ccc2nc(NCCN3CCOCC3)ncc2c1 the Potency was 4.69 µM (active).
